The record followed here is PubChem BioAssay (EPA / NIEHS).

A short description of experiment [1]: ATG_GRE_CIS: Attagene CIS-FACTORIAL HepG2 Assay for human Glucocorticoid Response Elements (GRE) (AID 2282947). The following applies: HepG2 GRE cis-reporter, Attagene multiplex mRNA; actives raise or lower the signal. In a few lines: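 Transiently transfected HepG2 cells carrying GRE cis-reporter units (endogenous TF activity) dosed 24 h; reporter mRNA quantified by RT-PCR, 6-FAM labelling, HpaI digestion and capillary electrophoresis. Bidirectional fit versus DMSO baseline.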

The nature of experiment [2]: ATG_ISRE_CIS: Attagene CIS-FACTORIAL HepG2 Assay for human Interferon Regulatory Factor 1 (IRF1) binding to an Interferon-Stimulated Response Element (ISRE) (AID 2282948). The note with it: HepG2 ISRE cis-reporter (Attagene), mRNA transcription readout; actives raise or lower the signal. The gist of the method: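 Transiently transfected HepG2 cells carrying cis-element reporter units, dosed 24 hours. Reporter mRNA quantified by RT-PCR, fluorescent primer extension, HpaI digestion and capillary electrophoresis. Bidirectional fitting relative to DMSO.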

Experiment [3] is described as follows: ATG_M_32_CIS: Attagene CIS-FACTORIAL HepG2 Assay for M32 Transcription Factor (Internal Marker) (AID 2282949).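 Note: background control marker of the multiplexed CIS panel rather than a real target.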 The following applies: HepG2 Attagene cis-factorial M32 reporter, mRNA; actives raise or lower the signal. In a few lines:
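HepG2 cells transiently transfected with multiplexed cis-regulated reporter units, dosed 24 h. Reporter mRNA quantified by RT-PCR, 6-FAM labelling, HpaI digestion and capillary electrophoresis; bidirectional fit vs DMSO.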

Experiment [4] can be described thus: ATG_M_06_CIS: Attagene CIS-FACTORIAL HepG2 Assay for M06 Transcription Factor (Internal Marker) (AID 2282950). The note with it: HepG2 Attagene CIS-FACTORIAL M06 internal marker reporter; actives raise or lower the signal. In a few lines:
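One of many multiplexed endpoints: HepG2 reporter mRNA after 24 h dosing, detected by RT-PCR and capillary electrophoresis fluorescence; gain or loss of signal analysed against DMSO.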

Experiment [5] addresses Hypoxia-inducible factor 1-alpha (Homo sapiens) (UniProt Q16665). Put plainly: ATG_HIF1a_CIS: Attagene CIS-FACTORIAL HepG2 Assay for human Hypoxia Inducible Factor 1 (HIF1A) (AID 2282951). The note with it: HepG2 Attagene cis-factorial HIF1a reporter transcription; actives raise or lower the signal. The gist of the method: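 Measures endogenous transcription-factor activity through cis-regulated reporter mRNA in HepG2. Cells dosed 24 h; transcripts quantified by RT-PCR with 6-FAM-labelled products separated by capillary electrophoresis; DMSO serves as negative control.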

In experiment [6] the target is Hepatocyte nuclear factor 6 (Homo sapiens) (UniProt Q9UBC0). Put plainly: ATG_HNF6_CIS: Attagene CIS-FACTORIAL HepG2 Assay for human Hepatocyte Nuclear Factor 6 (HNF6) (AID 2282952). The note with it: HepG2 Attagene cis-factorial HNF6 reporter transcription; actives raise or lower the signal. In a few lines: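 HepG2, transient MRTU transfection (cis promoters); 24 h chemical exposure; total RNA → oligo(dT) RT → PCR → 6-FAM labelling → HpaI cut → CE; bidirectional fit vs DMSO.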

Experiment [7] concerns the target Heat shock factor protein 1 (Homo sapiens) (UniProt Q00613). Put plainly: ATG_HSE_CIS: Attagene CIS-FACTORIAL HepG2 Assay for human Heat Shock Transcription Factor 1 (HSE) (AID 2282953). The following applies: HepG2 HSE cis-reporter, Attagene RNA transcription; actives raise or lower the signal. In a few lines:
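Using HepG2 with transfected cis-driven reporter constructs, compound effects on endogenous factor activity are scored as reporter mRNA change at 24 h. Detection: RT-PCR, HpaI digestion, capillary electrophoresis; bidirectional fitting to DMSO.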

The nature of experiment [8]: ATG_MRE_CIS: Attagene CIS-FACTORIAL HepG2 Assay for human Metal Responsive Element (MRE) (AID 2282954). The following applies: HepG2 MRE cis-reporter transcription, Attagene multiplex; actives raise or lower the signal. In a few lines:
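HepG2 cells transiently transfected with cis-element-driven reporter units; mRNA measured 24 h after dosing. Reporter transcripts quantified by RT-PCR, FAM labelling, HpaI digestion and capillary electrophoresis; bidirectional fit versus DMSO.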

Experiment [9] in a line: ATG_PBREM_CIS: Attagene CIS-FACTORIAL HepG2 Assay for human Phenobarbital-responsive Enhancer Module (PBREM) (AID 2282955). The following applies: HepG2 PBREM cis-reporter, Attagene multiplexed transcription; actives raise or lower the signal. The gist of the method:
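Fluorescence of labelled reporter cDNA fragments, resolved by capillary electrophoresis, gives mRNA induction in transfected HepG2 cells treated for 24 h; DMSO serves as negative control and baseline.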

For experiment [10], the target named is Paired box protein Pax-6 (Homo sapiens) (UniProt P26367). Put plainly: ATG_Pax6_CIS: Attagene CIS-FACTORIAL HepG2 Assay for human Paired Box 6 (PAX6) (AID 2282956). The note with it: HepG2 CIS-FACTORIAL PAX6 reporter transcription, RNA readout; actives raise or lower the signal. The gist of the method:
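HepG2 cells transiently transfected with cis-promoter-driven multiplexed reporter units sensing endogenous transcription factor activity; 24 h chemical exposure. Reporter mRNA quantified by RT-PCR, 6-FAM labelling, HpaI digestion and capillary electrophoresis; bidirectional fit versus DMSO baseline.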

A short description of experiment [11]: ATG_PXRE_CIS: Attagene CIS-FACTORIAL HepG2 Assay for human Pregnane X Receptor Element (PXRE) (AID 2282957). The note with it: HepG2 Attagene CIS-FACTORIAL PXRE reporter, mRNA; actives raise or lower the signal. In a few lines: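 Transfect HepG2 with MRTUs (cis promoter elements); dose chemical, incubate 24 h; isolate RNA, RT with oligo(dT), PCR, 6-FAM label, HpaI cut, CE. Gain/loss fit vs DMSO.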

Experiment [12] can be described thus: ATG_RORE_CIS: Attagene CIS-FACTORIAL HepG2 Assay for human RAR-related Orphan Receptor Element (RORE) (AID 2282959). The following applies: HepG2 Attagene cis-factorial RORE reporter, mRNA; actives raise or lower the signal. The gist of the method:
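Cells were HepG2 carrying transfected cis-regulated reporter constructs, dosed for 24 hours. Total RNA was reverse-transcribed and reporter cDNA amplified, fluorescently labeled and sized by capillary electrophoresis. Activity was fitted bidirectionally relative to DMSO.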

Experiment [13] can be described thus: ATG_Sox_CIS: Attagene CIS-FACTORIAL HepG2 Assay for human SRY-box transcription factor (SOX) (AID 2282960). The following applies: HepG2 Attagene cis-factorial SOX reporter, mRNA; actives raise or lower the signal. The gist of the method:
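Transient MRTU transfection of HepG2; 24 h compound incubation; TriZol RNA, oligo(dT) RT, PCR, 6-FAM primer extension, HpaI cut, CE. Bidirectional fit, DMSO = baseline.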

In experiment [14] the target is Transcription factor Sp1 (Homo sapiens) (UniProt P08047). Kind of experiment: ATG_Sp1_CIS: Attagene CIS-FACTORIAL HepG2 Assay for human Specificity Protein 1 (Sp1) (AID 2282961). The following applies: HepG2 Sp1 cis-reporter transcription, actives raise or lower the signal. In a few lines:
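Endogenous Sp1 activity was gauged in human liver HepG2 cells bearing transfected reporter units under a cis-regulating promoter. After 24 h dosing, reporter mRNA was quantified by RT-PCR with capillary electrophoresis, and activity fitted bidirectionally versus DMSO.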

Experiment [15] deals with Signal transducer and activator of transcription 3 (Homo sapiens) (UniProt P40763). Put plainly: ATG_STAT3_CIS: Attagene CIS-FACTORIAL HepG2 Assay for human Signal Transducer and Activator of Transcription 3 (STAT3) (AID 2282963). The note with it: HepG2, Attagene cis-factorial STAT3 reporter transcription; actives raise or lower the signal. The gist of the method:
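HepG2 cells transiently transfected with multiple cis-element-driven reporter units report endogenous transcription factor activity. After 24 h compound exposure, reporter mRNA is measured by RT-PCR, 6-FAM labelling, HpaI digestion and capillary electrophoresis. Fitted bidirectionally versus DMSO.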

The nature of experiment [16]: ATG_TA_CIS: Attagene CIS-FACTORIAL HepG2 Assay for human TA Basal Promoter (AID 2282964). The following applies: HepG2 Attagene CIS-factorial TA basal promoter reporter; actives raise or lower the signal. The gist of the method:
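Transient MRTU transfection of HepG2 preceded 24 h compound exposure. Reporter mRNA levels were then read by RT-PCR with capillary electrophoresis, and this background-control endpoint was fitted bidirectionally to DMSO.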

Experiment [17] is described as follows: ATG_TCF_b_cat_CIS: Attagene CIS-FACTORIAL HepG2 Assay for human T-Cell-Factor with beta-catenin (TCF/b-cat) (AID 2282965). The following applies: HepG2 TCF/beta-catenin cis-reporter transcription, actives raise or lower the signal. In a few lines:
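HepG2 cells transiently transfected with cis-promoter-driven multiplexed reporter units; reporter mRNA measured 24 h after dosing by RT-PCR, FAM labelling, HpaI digestion and capillary electrophoresis. Bidirectional fitting relative to DMSO baseline.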

Experiment [18] in a line: ATG_TAL_CIS: Attagene CIS-FACTORIAL HepG2 Assay for human TAL Basal Promoter (AID 2282966).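 Note: background control endpoint measuring basal TAL promoter reporter mRNA not a specific factor.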 The note with it: HepG2 Attagene cis-factorial TAL promoter reporter; actives raise or lower the signal. In a few lines: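 Fluorescence of labelled reporter cDNA fragments, resolved by capillary electrophoresis, gave the readout. Human HepG2 liver cells carried transiently transfected cis-element reporter units and were treated for 24 hours; activity was fitted bidirectionally against DMSO.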

Experiment [19] in a line: ATG_SREBP_CIS: Attagene CIS-FACTORIAL HepG2 Assay for human Sterol Regulatory Element Binding (SREBP) (AID 2282962). The following applies: HepG2 Attagene cis-factorial SREBP reporter, mRNA; actives raise or lower the signal. In a few lines:
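HepG2 cells transiently transfected with multiplexed cis-promoter reporter units sensing endogenous transcription factors; reporter mRNA measured 24 h after dosing by RT-PCR, 6-FAM labeling, HpaI digestion and capillary electrophoresis. Bidirectional fit versus DMSO.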

The nature of experiment [20]: ATG_PPRE_CIS: Attagene CIS-FACTORIAL HepG2 Assay for human Peroxisome Proliferator-activated Response Element (PPRE) (AID 2282958). The note with it: HepG2 PPRE cis-element reporter, Attagene transcription factor profiling; actives raise or lower the signal. The gist of the method:
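Cells are first transfected transiently with the multiplexed reporter library, then dosed for 24 h. Total RNA is reverse-transcribed, amplified, fluorescently end-labeled and HpaI-cut before capillary electrophoresis; activity is fitted bidirectionally against DMSO controls.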

By AC50 is commonly meant the concentration at which the activity in the assay is half-maximal.

Values joined by “and” are separate entries in the source; they are usually repeats but may differ in a detail not shown here. Identical values can stand only once. Where a structure was tested more than once in an assay, its records may differ in their call. Active and inactive are the calls of the source. Rule for the calls: active = hit-call score of the fitted dose curve at least 0.9, where 1 is the maximum; inactive = score below 0.9.

Paired box protein Pax-6 (Homo sapiens), sequence (P26367 whole entry, looked up): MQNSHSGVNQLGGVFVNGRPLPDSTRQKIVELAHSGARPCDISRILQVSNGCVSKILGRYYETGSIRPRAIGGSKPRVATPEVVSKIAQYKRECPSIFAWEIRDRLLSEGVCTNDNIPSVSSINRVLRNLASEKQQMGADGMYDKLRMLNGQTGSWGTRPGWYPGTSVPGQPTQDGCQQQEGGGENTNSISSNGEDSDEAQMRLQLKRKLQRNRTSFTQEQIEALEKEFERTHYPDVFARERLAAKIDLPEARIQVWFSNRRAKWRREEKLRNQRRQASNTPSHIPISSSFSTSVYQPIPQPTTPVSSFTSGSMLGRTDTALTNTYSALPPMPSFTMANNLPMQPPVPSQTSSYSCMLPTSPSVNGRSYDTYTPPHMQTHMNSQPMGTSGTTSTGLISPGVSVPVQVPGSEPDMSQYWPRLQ
Transcription factor Sp1 (Homo sapiens), sequence (P08047 whole entry, looked up): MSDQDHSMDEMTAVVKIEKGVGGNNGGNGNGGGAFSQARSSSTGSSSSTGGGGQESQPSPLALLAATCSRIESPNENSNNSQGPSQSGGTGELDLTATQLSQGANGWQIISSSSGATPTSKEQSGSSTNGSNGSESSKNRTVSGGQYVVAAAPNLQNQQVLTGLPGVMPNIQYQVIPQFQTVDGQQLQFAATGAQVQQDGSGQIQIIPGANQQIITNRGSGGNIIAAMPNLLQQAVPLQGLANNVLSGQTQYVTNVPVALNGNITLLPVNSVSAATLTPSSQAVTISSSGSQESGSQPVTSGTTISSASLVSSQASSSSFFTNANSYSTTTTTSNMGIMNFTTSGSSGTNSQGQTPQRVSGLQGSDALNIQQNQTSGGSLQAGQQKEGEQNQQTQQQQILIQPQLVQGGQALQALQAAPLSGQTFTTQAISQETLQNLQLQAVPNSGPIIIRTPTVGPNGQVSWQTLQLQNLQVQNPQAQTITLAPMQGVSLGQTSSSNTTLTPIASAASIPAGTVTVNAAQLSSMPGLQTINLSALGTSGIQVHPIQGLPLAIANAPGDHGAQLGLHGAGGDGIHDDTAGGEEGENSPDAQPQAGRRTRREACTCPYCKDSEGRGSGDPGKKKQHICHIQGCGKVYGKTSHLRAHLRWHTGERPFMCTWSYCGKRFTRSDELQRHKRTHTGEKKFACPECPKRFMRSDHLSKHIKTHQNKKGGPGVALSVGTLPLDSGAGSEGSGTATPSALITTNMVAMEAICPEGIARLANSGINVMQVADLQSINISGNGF
Hepatocyte nuclear factor 6 (Homo sapiens), sequence (Q9UBC0 whole entry, looked up): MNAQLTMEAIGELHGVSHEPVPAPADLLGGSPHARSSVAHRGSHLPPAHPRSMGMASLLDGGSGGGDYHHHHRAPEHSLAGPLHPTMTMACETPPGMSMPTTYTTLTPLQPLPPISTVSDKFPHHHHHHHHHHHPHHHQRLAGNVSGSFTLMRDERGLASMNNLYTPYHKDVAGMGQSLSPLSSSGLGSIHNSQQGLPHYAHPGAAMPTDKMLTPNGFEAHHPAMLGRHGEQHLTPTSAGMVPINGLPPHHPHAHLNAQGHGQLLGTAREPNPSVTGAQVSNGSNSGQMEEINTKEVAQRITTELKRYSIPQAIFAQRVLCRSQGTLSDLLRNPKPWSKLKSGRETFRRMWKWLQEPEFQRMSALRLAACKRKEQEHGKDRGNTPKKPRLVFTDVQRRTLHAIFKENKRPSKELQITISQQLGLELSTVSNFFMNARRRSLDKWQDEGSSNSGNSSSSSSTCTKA
Signal transducer and activator of transcription 3 (Homo sapiens), sequence (P40763 whole entry, looked up): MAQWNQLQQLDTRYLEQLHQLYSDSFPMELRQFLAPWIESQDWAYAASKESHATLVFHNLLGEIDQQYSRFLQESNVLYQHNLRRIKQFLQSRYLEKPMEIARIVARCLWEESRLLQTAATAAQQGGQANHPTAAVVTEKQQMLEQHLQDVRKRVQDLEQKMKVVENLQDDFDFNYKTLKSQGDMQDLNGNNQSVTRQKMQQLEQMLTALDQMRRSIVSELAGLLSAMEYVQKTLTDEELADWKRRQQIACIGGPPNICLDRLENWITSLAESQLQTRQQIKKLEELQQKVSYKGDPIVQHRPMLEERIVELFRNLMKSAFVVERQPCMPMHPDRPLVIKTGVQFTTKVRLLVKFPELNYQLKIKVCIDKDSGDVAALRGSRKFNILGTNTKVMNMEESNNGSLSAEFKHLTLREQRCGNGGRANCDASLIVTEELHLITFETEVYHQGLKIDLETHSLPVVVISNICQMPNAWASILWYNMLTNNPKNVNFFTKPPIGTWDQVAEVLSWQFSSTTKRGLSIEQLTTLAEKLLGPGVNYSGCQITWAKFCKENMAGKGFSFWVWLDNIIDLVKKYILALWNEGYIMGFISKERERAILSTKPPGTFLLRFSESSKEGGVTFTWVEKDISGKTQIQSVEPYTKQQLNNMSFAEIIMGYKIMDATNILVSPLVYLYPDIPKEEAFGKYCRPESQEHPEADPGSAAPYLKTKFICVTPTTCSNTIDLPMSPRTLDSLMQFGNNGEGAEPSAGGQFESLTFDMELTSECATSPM
Heat shock factor protein 1 (Homo sapiens), sequence (Q00613 whole entry, looked up): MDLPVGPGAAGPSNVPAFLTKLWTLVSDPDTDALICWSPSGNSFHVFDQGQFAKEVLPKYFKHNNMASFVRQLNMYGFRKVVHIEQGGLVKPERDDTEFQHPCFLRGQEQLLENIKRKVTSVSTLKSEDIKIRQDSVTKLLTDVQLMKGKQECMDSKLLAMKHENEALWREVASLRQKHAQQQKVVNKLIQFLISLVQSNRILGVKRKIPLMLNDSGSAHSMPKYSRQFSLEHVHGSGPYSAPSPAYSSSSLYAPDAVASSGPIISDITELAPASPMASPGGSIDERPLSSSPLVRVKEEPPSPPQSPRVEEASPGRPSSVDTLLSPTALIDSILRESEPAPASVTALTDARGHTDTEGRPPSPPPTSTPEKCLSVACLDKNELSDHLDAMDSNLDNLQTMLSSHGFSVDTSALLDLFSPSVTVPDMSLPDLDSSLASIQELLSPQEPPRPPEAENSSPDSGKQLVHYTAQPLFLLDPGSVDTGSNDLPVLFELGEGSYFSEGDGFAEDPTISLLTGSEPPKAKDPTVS
Hypoxia-inducible factor 1-alpha (Homo sapiens), sequence (Q16665 whole entry, looked up): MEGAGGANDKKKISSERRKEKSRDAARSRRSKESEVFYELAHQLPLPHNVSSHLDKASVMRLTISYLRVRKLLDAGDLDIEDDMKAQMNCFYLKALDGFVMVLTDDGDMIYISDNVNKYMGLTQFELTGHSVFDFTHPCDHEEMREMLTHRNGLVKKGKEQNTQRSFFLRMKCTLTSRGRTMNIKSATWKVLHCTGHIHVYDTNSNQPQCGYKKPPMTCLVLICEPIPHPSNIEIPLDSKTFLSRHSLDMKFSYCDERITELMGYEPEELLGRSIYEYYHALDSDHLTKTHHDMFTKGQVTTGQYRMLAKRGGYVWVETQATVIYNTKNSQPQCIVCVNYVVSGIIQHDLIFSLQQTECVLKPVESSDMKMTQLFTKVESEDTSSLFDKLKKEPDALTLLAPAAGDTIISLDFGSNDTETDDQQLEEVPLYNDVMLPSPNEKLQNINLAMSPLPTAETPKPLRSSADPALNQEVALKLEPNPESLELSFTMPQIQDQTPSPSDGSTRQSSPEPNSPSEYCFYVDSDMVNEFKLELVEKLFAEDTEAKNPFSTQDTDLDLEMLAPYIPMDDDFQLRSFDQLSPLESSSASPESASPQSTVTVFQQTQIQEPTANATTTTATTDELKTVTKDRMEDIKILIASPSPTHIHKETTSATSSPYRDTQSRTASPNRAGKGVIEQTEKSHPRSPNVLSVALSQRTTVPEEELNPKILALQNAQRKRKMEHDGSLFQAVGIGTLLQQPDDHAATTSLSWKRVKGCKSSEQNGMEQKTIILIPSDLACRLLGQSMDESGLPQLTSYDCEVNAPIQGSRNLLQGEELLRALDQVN

As for `CC1(C)C(C=C(Cl)Cl)C1C(=O)OCc1cccc(Oc2ccccc2)c1` (stereo not drawn), the outcome in experiment [1], in experiment [2], in [3], in experiment [4], in experiment [5] and in experiment [6] was inactive. Further, the molecule was classed as inactive in [7], in [8], in experiment [9], in experiment [10], in experiment [12] and in experiment [13]. Moreover, the molecule was called inactive in experiment [14], in experiment [15], in experiment [16], in experiment [17] and in experiment [18]. Besides, the AC50 in experiment [11] is 7.62 µM (active).

For `S=C([S-])NCCNC(=S)[S-].[Mn+2]`, the call in experiment [1], in experiment [2], in experiment [3], in [4], in [5] and in experiment [6] was inactive. The molecule was called inactive in experiment [7], in [8], in [10], in [11], in [12] and in [13]. For the same molecule, the outcome in [14], in [19], in experiment [15], in [16], in experiment [17] and in experiment [18] was inactive.

Regarding `CC(=O)[C@H]1CC[C@H]2[C@@H]3CCC4=CC(=O)CC[C@]4(C)[C@H]3CC[C@]12C`, the AC50 in [2] was 46.4 µM (active); in experiment [6] it was 182 µM (active); in experiment [7], 60 µM (active) and 149 µM (active); in experiment [8] it was 33.4 µM (active) and 38.9 µM (active) and 117 µM (active); in experiment [10], 24.6 µM (active); in experiment [11] it was 4.83 µM (active) [middle of 4 runs]. Besides, the AC50 was 180 µM (active) in [15] and 177 µM (active) in experiment [18]. In addition, the outcome in [2], in experiment [3], in experiment [4], in [6], in [7] and in experiment [8] was inactive. Further, the molecule was called inactive in [10], in experiment [20], in experiment [13], in experiment [14], in [15] and in experiment [16]. Moreover, the outcome in experiment [17] and in [18] was inactive.
